# From PubChem BioAssay
# The source made the active and inactive calls.
# Key:
# [1] = binders of probe aFSTL3 on microarray, primary screen, stem cell growth factor project, biochemical, small-molecule microarray, fluorescence 635/667 (AID 1064); details: higher = more signal;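 further: measures binding of the biotinylated anti-FSTL3 antibody to printed compounds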
# [2] = binders from COS7 lysate, DM2A8 probe, primary screen, torsin A project, cell lysate, small-molecule microarray, fluorescence 635/667 (AID 1065); details: higher = more signal, COS7 lysate expressing mutant human TOR1A
# [3] = binders of probe aFGF2 on microarray, primary screen, stem cell growth factor project, biochemical, small-molecule microarray, fluorescence 635/667 (AID 1067); details: higher = more signal;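 further: measures binding of biotinylated aFGF2 protein to printed compounds on slides; z-score merges feature fluorescence and signal-to-noise across triplicate slides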
# [4] = binders of probe aFGF10 on microarray, primary screen, stem cell growth factor project, biochemical, small-molecule microarray, fluorescence 635/667 (AID 1071); details: higher = more signal;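 further: score merges 667 nm spot intensity and signal to noise from triplicate slides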
# [5] = molecular target: Neurogenic locus notch homolog protein 2 (Homo sapiens) (UniProt Q04721); experiment: Notch2 binders on small-molecule microarrays, primary screen, biochemical, small-molecule microarray, 635 nm fluorescence, stem cell growth factors (AID 1073); details: Notch2 binding, higher = more signal
# [6] = molecular target: Pro-neuregulin-1, membrane-bound isoform (Homo sapiens) (UniProt Q02297); experiment: NRG1 binders on small-molecule microarrays, primary screen, psychiatric disease protein project, biochemical, small-molecule microarray, fluorescence 635/667 (AID 1075); details: NRG1 binding, 635 nm fluorescence, higher = more signal;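 further: score combines 667 nm spot fluorescence with signal to noise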
# Pro-neuregulin-1, membrane-bound isoform (Homo sapiens), sequence (Q02297 whole entry, looked up, the tested form may be a part, canonical isoform): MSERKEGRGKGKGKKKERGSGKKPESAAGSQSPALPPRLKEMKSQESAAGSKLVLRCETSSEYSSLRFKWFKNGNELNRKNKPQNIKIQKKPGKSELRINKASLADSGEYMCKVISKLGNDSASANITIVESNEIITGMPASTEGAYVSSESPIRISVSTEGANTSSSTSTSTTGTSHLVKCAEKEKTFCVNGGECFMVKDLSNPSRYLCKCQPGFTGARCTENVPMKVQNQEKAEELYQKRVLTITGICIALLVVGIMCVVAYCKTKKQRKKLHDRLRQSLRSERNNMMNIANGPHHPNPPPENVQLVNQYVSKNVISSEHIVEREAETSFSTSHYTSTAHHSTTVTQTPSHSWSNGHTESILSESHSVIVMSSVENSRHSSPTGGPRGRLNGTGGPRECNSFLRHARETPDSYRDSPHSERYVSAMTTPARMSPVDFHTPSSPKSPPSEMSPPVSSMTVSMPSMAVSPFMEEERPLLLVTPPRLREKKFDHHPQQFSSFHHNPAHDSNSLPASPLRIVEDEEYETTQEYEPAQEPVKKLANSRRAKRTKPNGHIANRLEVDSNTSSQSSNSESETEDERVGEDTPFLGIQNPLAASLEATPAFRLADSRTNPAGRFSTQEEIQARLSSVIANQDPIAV
# [7] = tested on: Neuregulin-1 EGF-like domain; experiment: binders of neuregulin-1 EGF-like domain, primary screen, biochemical, small-molecule microarray, 635 nm fluorescence (AID 1081); details: small-molecule microarray binding, higher = more signal;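 further: binding of the protein to compounds printed on small-molecule microarray slides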
# [8] = FRG1 promoter luciferase signal modulators, primary screen, FRG1 inhibition for FSHD, cell-based, C2C12 myotubes, firefly/Renilla luciferase, luminescence (AID 1084); details: higher = more signal, called active from +8 up or from −8 down
# [9] = binders of probe aFST on microarray, primary screen, stem cell growth factor project, biochemical, small-molecule microarray, fluorescence 635/667 (AID 1086); details: higher = more signal;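 further: score merges 667 nm fluorescence with signal-to-noise of each printed compound spot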
# [10] = binders of probe aHhip on microarray, primary screen, stem cell growth factor project, biochemical, small-molecule microarray, fluorescence 635/667 (AID 1087); details: higher = more signal;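 further: score merges spot fluorescence at 667nm with spot signal to noise ratio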
# [11] = tested on: PRMT1 (protein arginine N-methyltransferase 1); experiment: PRMT1 binders on small-molecule microarrays, primary screen, biochemical, small-molecule microarray, 635 nm fluorescence (AID 1088); details: small-molecule microarray binding, higher = more signal;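 further: binding of Prmt1 protein to compounds spotted on small-molecule microarray slides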
# [12] = yeast growth modulation, basal conditions, primary screen, YJM789 clinical isolate, OD600, 24 h (AID 1089);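 further: growth of clinical yeast isolate S. cerevisiae YJM 789 seeded 1000 cells per well; test concentration not given here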; details: S. cerevisiae YJM789 growth, higher = more signal, called active from +8 up or from −8 down
# [13] = fission yeast growth modulation, primary screen, strain 972, OD600, 24 h, no modulator (AID 1090);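 further: basal condition with compound alone and no growth modifier present; test concentration not given here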; details: S. pombe 972 growth, higher = more signal, called active from +8 up or from −8 down
# [14] = S. cerevisiae growth modulation with rapamycin, primary screen, strain BY4716, OD600, 96 h (AID 1091); details: higher = more signal, called active from +8 up or from −8 down; further: test concentration not given here
# [15] = molecular target: Torsin-1A-interacting protein 2 (Homo sapiens) (UniProt Q8NFQ8); experiment: LULL1 binders on small-molecule microarray, primary screen, cell lysate, human LULL1 lysate, 635/667 nm fluorescence (AID 1092); details: hLULL1 lysate binding, 635 nm fluorescence, higher = more signal;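 further: probe is lysate of COS7 cells overexpressing human LULL1; score merges per-feature 667 nm fluorescence with signal-to-noise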
# Torsin-1A-interacting protein 2 (Homo sapiens), sequence (Q8NFQ8 whole entry, looked up): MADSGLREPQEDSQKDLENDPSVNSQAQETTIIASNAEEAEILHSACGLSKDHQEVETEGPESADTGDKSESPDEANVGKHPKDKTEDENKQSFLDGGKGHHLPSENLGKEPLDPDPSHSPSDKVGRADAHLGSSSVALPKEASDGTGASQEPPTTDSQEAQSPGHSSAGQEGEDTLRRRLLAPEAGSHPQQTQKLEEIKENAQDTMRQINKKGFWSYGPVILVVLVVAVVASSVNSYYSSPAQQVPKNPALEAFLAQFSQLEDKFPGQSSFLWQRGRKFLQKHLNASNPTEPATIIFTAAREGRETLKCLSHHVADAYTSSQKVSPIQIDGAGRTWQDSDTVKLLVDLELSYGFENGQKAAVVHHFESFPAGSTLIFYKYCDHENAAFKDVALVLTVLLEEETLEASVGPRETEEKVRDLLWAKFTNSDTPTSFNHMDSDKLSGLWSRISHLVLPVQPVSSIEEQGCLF
# [16] = E. coli growth modulation, two-sided OD650, primary screen, E. coli filamentation project, strain DRC41, 24 h (AID 1093); details: OD650, 24 h, higher = more signal, called active from +8 up or from −8 down;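 further: MC1000 strain lacking acrAB efflux and sulA so SOS filamentation is blocked; test concentration not given here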
# [17] = small-molecule microarray binders of probe aLefty2, primary screen, biochemical, biotinylated probe, 635/667 nm fluorescence (AID 1094); details: higher = more signal;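 further: score merges spot fluorescence near 667 nm with spot signal-to-noise ratio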
# [18] = tested on: Noggin (protein binding on small-molecule microarray); experiment: Noggin binders on small-molecule microarray, primary screen, biochemical, 635/667 nm fluorescence (AID 1095); details: 635 nm fluorescence, higher = more signal;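 further: score merges 667 nm feature fluorescence with signal to noise over triplicate slides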
# [19] = molecular target: Neurogenic locus notch homolog protein 3 (Homo sapiens) (UniProt Q9UM47); experiment: NOTCH3 binders on small-molecule microarray, primary screen, biochemical, 635/667 nm fluorescence (AID 1096); details: NOTCH3 binding, 635 nm fluorescence, higher = more signal
# Neurogenic locus notch homolog protein 3 (Homo sapiens), sequence (Q9UM47 whole entry, looked up): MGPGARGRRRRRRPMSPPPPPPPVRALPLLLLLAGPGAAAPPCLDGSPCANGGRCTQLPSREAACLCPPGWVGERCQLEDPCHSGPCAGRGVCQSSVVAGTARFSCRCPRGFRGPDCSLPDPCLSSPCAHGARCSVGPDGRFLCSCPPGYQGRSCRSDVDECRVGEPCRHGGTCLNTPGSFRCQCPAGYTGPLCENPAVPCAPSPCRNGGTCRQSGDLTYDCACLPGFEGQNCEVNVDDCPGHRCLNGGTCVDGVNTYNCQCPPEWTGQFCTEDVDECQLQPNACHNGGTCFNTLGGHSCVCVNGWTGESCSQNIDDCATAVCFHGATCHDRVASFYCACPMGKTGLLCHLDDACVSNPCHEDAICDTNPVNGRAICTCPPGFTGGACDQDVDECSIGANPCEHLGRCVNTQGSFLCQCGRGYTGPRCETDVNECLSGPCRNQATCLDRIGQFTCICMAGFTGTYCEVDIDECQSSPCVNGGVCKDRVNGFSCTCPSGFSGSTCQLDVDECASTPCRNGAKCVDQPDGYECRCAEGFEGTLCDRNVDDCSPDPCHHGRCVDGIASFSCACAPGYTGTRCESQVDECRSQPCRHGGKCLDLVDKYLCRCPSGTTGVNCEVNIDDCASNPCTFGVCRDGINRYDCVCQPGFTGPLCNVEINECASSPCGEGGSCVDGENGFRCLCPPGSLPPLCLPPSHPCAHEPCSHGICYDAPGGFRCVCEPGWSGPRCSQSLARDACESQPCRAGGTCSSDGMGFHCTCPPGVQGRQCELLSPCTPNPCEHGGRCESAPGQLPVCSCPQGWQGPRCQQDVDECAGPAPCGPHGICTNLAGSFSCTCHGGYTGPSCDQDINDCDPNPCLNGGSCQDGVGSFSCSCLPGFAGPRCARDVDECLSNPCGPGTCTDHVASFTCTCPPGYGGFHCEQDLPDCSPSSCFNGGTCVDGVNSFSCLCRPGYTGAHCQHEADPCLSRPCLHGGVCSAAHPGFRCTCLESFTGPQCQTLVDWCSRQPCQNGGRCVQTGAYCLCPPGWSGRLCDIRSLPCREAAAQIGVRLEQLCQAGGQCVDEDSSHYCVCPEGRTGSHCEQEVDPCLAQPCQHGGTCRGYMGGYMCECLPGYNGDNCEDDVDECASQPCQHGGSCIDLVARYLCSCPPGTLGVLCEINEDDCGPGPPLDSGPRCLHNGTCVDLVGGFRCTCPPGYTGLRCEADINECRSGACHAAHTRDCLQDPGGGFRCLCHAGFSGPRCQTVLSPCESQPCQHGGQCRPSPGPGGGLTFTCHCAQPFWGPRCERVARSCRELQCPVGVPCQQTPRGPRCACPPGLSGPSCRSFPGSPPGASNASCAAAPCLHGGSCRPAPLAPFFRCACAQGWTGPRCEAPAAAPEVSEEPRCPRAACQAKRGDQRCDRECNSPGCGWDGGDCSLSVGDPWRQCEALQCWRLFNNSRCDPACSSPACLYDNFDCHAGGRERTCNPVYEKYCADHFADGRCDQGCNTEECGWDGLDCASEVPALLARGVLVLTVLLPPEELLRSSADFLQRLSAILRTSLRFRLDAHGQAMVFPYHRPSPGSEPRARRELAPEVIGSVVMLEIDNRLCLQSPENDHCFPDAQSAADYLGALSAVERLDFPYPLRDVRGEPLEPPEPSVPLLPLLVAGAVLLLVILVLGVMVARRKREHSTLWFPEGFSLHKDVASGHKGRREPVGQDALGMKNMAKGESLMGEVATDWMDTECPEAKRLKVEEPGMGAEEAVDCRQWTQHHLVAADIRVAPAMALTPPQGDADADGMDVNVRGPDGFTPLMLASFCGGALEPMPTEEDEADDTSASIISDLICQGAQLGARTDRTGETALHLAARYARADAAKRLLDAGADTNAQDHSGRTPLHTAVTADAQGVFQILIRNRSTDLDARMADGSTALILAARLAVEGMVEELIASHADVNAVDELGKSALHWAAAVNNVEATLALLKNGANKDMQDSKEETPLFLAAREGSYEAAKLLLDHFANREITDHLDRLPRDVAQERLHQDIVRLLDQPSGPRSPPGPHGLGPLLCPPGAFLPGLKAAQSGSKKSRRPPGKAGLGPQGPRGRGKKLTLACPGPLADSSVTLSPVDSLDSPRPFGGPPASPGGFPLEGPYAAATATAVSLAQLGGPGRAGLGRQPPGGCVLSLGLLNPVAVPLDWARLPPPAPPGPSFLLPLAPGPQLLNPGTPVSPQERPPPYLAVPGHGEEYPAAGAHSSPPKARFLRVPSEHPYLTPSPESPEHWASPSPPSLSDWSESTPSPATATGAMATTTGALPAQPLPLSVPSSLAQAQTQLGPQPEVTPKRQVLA
# [20] = small-molecule microarray binders of probe aEGFR, primary screen, biochemical, biotinylated probe, 635/667 nm fluorescence (AID 1097); details: higher = more signal;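 further: probe is a biotinylated anti-EGFR antibody binding compounds printed on slides; score combines fluorescence near 667 nm and signal to noise of each spot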
SMILES,composite z-score [1],composite z-score [2],composite z-score [3],composite z-score [4],composite z-score [5],composite z-score [6],composite z-score [7],z-score [8],composite z-score [9],composite z-score [10],composite z-score [11],z-score [12],z-score [13],z-score [14],composite z-score [15],z-score [16],composite z-score [17],composite z-score [18],composite z-score [19],composite z-score [20]
COCCOC(=O)N1C(=O)[C@@]2(c3cc(C#CCCO)ccc31)[C@H](c1ccc(OCCO)cc1)N1[C@H](c3ccccc3)[C@H](c3ccccc3)OC(=O)[C@H]1[C@@H]2C(=O)NC[C@H](O)c1ccccc1,-0.484,1.04,-0.0628,0.889,1.4,1.12,1.25,0.504 (inactive),0.788,0.152,1.54,1.99 (inactive),1.98 (inactive),5.45 (inactive),2.54,1.3 (inactive),-0.116,1.6,1.07,-0.0286
CO[C@H]1COC(=O)CC=C[C@H](C)[C@@H](OC)COC(=O)[C@H](Cc2ccccc2)NC(=O)CC=C[C@@H]1C,-0.304,1.36,-0.167,-1.09,-1.79,-0.806,-1.09,-1.01 (inactive),-0.463,0.0524,0.942,0.37 (inactive),-0.623 (inactive),0.725 (inactive),-1.22,-0.145 (inactive),-0.298,1.68,0.0612,-0.172
COC(=O)[C@@]1(Cc2ccccc2)[C@H]2c3cc(C(=O)N4CCCC4)n(CCN4CNCC4=O)c3C[C@H]2CN1C(=O)c1ccccc1,0.243,1.35,0.106,0.598,1.4,1.71,1.37,1.41 (inactive),0.604,0.209,-0.337,-0.465 (inactive),0.826 (inactive),-0.153 (inactive),1.93,-0.0756 (inactive),0.154,-0.113,0.494,-0.013
O=C1O[C@H](c2ccccc2)[C@H](c2ccccc2)N2[C@H]1[C@@H](C(=O)Nc1nc3ccccc3s1)[C@]1(C(=O)Nc3ccc(C#CC4=CCCCC4)cc31)[C@H]2c1ccccc1OCCO,-0.572,0.255,0.0075,0.552,1.16,1.59,1.06,0.59 (inactive),0.459,-0.0726,1.56,2.17 (inactive),1.82 (inactive),4.5 (inactive),2.35,-0.0227 (inactive),-0.0778,1.53,1.1,0.0564
C/C(=N\O)C(=O)NCCCCCNC(=O)OCc1ccccc1,-0.286,0.135,-0.0711,0.418,0.475,0.0391,0.619,0.725 (inactive),0.271,-0.226,-0.214,-0.286 (inactive),-0.966 (inactive),-1.27 (inactive),0.63,2.03 (inactive),-0.0741,0.65,0.996,0.0221
C=C(C)[C@@H]1CC=C(C(O)C2C=CC3C(=O)NC(=O)C3N2Nc2ccccn2)CC1 (stereo not given in full),0.541,1.27,0.0127,1.07,1.61,1.36,1.35,1.65 (inactive),1.5,0.0524,1.55,0.0118 (inactive),0.514 (inactive),-0.285 (inactive),2.76,-0.953 (inactive),0.607,1.9,1.02,0.641
Cc1ccc(S[C@]2(C(=O)NC3CC3)CC(=O)N(Cc3cc(C(F)(F)F)cc(C(F)(F)F)c3)[C@@H]2c2ccc(CO)cc2)cc1,-0.293,0.0772,-0.138,0.138,0.1,0.522,1.24,-0.799 (inactive),0.0733,-0.295,1.55,-1.18 (inactive),-1.51 (inactive),-2.53 (inactive),2.27,-0.83 (inactive),-0.213,0.756,0.58,-0.0772
C=C(CCCC)C(=O)CC[C@@H](OC(C)=O)c1ccccc1OCCO,0.286,0.844,-0.177,-0.34,-0.975,-0.52,-0.37,-2.26 (inactive),-0.488,-0.0645,0.0077,-0.837 (inactive),-18.7 (active),-1.57 (inactive),-0.325,0.682 (inactive),-0.214,-0.61,-0.524,-0.232
COC(=O)C1=CC(c2ccc(CO)cc2)=CC(C2CC2)N(Cc2sc3ccccc3c2Cl)C=C1C(=O)OC (stereo not given),0.541,1.99,0.0083,0.88,1.26,1.68,1.33,-2.15 (inactive),1.32,0.065,1.55,-2.21 (inactive),-5.52 (inactive),-1.12 (inactive),3.07,-2.06 (inactive),0.214,0.331,1.1,0.157
COc1ccc([C@H]2C[C@H]3C(Br)=C[C@]2(OC)C(=O)[C@]32CO2)cc1,-0.207,-0.187,-0.0563,1.02,-0.203,-0.228,-0.0338,0.926 (inactive),0.198,0.0722,-0.378,-0.714 (inactive),-3.14 (inactive),-0.577 (inactive),-0.288,-0.987 (inactive),-0.159,0.145,0.372,-0.151
